Measured values reported in PubChem BioAssay (NCI).
The panel holds about 83,000 compounds, 20% with a hit somewhere; the sample as a whole holds those more often.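 Assay: single dose, 48 h. Readout: percent growth (0 = no net growth; negative = cell death). Active: <10.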 Active and inactive are the calls of the source.

The molecules below were run on OVCAR-8 ovarian (assay: NCI-60 one-dose screen, 48 h (100 = growth as untreated, 0 = no growth, -100 = all killed)). Settings: 10 µM unless noted.
Procedure: Growth inhibition of the OVCAR-8 human tumor cell line is measured as a screen for anti-cancer activity. Cells are grown in 96 well plates and exposed to the test compound for 48 hours. Compounds are tested at a single concentration, which is 10^-5 M for most compounds. The reported endpoint is percent growth (GI% or GIPRCNT), where numbers from 0 - 100% represent growth inhibition, and numbers from -100% - 0 represent cell death. For example, a value of 40 represents 60% growth inhibition. A value of 0 means no net growth occurred over the course of the experiment. A value of -40 indicates 40% of cells at the beginning of the experiment died by the end of the experiment. A value of -100 means all cells are dead at the end of the experiment.
NCI-60 Human Tumor Cell Lines Screen was performed using the standard one-dose NCI protocol, which is described in more detail at https://dtp.cancer.gov/discovery_development/nci-60/default.htm.
Compounds with GIPRCNT values below 10 were considered active. Activity score was based on GIPRCNT using the following formula: […]
Score is 0 for GIPRCNT values of 100 or above, 50 for GIPRCNT values of 0, and 100 for GIPRCNT values of -100.

**Q.** Which growth does the source give for `CCc1nc2c(=O)[nH]cnc2o1` here?
**A.** 111% (inactive)

**Q.** How did the growth turn out when `Cc1cccc(N2CCN(CC(O)COc3ccc(Cl)cc3)CC2)c1` (stereo not given) was run?
**A.** 98.8% (inactive)

**Q.** How did the growth turn out when `COc1cccc(CNc2ncnc3c2ncn3C2OC(CO)C(O)C2O)c1O` (stereo not given) was run?
**A.** 6.83% (active)

**Q.** `O=S(=O)(Nc1cc(Br)c(O)c2ccccc12)c1ccc(F)cc1` was tested. Which growth did it give?
**A.** 3.09% (active)

**Q.** `CC(C)=CCC[C@](C)(O)[C@H]1CC[C@]2(C)[C@@H]1CC[C@@H]1[C@@]3(C)Cc4nccnc4C(C)(C)[C@@H]3CC[C@]12C` was tested. Which growth did it give?
**A.** 101% (inactive)

**Q.** With `COCCNC(=O)c1ccc(-c2nc3ccc4[nH]ncc4c3c3c2CCCC3)cc1` as the molecule, how does the growth read?
**A.** 46% (inactive)

**Q.** For `CC(=O)n1nc(C(=O)OC(C)C)c2cc(C)c(C)cc21`, which growth is on record?
**A.** 96.8% (inactive)

**Q.** How did the growth turn out when `C#CCOc1cccc(Nc2ncnc3c(NC(=O)C=C)cccc23)c1` was run?
**A.** 4.27% (active)

**Q.** With `O=C1C(Cl)=C(Nc2ccc(O)cc2)C(=O)N1Cc1ccc(Cl)cc1` as the molecule, how does the growth read?
**A.** 65% (inactive)

**Q.** Which growth does the source give for `COc1cc(OC)cc(C2=C3CC[C@@H]4[C@H](CC[C@]5(C)C(=O)CC[C@@H]45)C3=CC3C(O)c4cccnc4N4C(=O)COC234)c1` (stereo not given in full) here?
**A.** 95% (inactive)

**Q.** Which growth does the source give for `c1ccc(CNc2c3ccccc3nc3ccccc23)cc1` here?
**A.** 26.1% (inactive)

**Q.** How did the growth turn out when `CN1CCN(Cc2ccc3c(NNC(=O)c4ccccc4)nc4cc(F)ccc4n23)CC1` was run?
**A.** 17.6% (inactive)

**Q.** How did the growth turn out when `COc1ccc2[nH]cc(C(c3cc(F)cc(F)c3)c3c[nH]c4ccc(OC)cc34)c2c1` was run?
**A.** 87.2% (inactive)

**Q.** `COc1ccc2[nH]cc(-c3nc(-c4c[nH]c5ccncc45)cs3)c2c1` was tested. Which growth did it give?
**A.** 38.6% (inactive)

**Q.** Which growth does the source give for `CCc1n(Cc2ccc3ccccc3c2)cc[n+]1Cc1ccc2ccccc2c1` here?
**A.** -4.85% (active)

**Q.** Which growth does the source give for `C=CCn1cc(-c2nc3ccccc3s2)c2cc(-c3ccc4c5c(cccc35)C(=O)N(N)C4=O)ccc21` here?
**A.** 102% (inactive)

**Q.** With `CN1CCN(C(=O)c2ccc(NC(=O)Nc3ccc(-c4nc(N5CCOCC5)c5cccn5n4)cc3)cc2)CC1` as the molecule, how does the growth read?
**A.** -3.62% (active)

**Q.** With `Cc1ccc(/C=C2\CN(C(=O)OC(C)(C)C)C/C(=C\c3ccc(C)cc3)C2=O)cc1` as the molecule, how does the growth read?
**A.** 25% (inactive)

**Q.** Which growth does the source give for `COc1cc2oc(-c3cccc(NC(=O)c4cccc(Br)c4)c3)cc(=O)c2c(OC)c1OC` here?
**A.** 34.8% (inactive)

**Q.** For `O=C1Nc2ccccc2/C1=C\c1nc(-c2ccccc2)n2ccccc12`, which growth is on record?
**A.** 95.5% (inactive)

**Q.** Which growth does the source give for `C=C(C)[C@@H]1CC[C@]2(C)[C@H](CC=C3[C@@H]4[C@H](C)[C@@H](C)CC[C@]4(CO)CC[C@]32C)[C@@]1(C)CCCN` here?
**A.** -48.5% (active)

**Q.** `CC(C)CCC[C@@H](C)[C@H]1CC[C@H]2[C@@H]3CC=C4C[C@@H](C(C(=O)O)C(=O)O)CC[C@]4(C)[C@H]3CC[C@]12C` was tested. Which growth did it give?
**A.** -19.8% (active)

**Q.** How did the growth turn out when `O=C1c2ccc3c4ccc5c6c(ccc(c7ccc(c2c37)C(=O)N1CCC[P+](c1ccccc1)(c1ccccc1)c1ccccc1)c64)C(=O)N(CCC[P+](c1ccccc1)(c1ccccc1)c1ccccc1)C5=O` was run?
**A.** 50.4% (inactive)

**Q.** Which growth does the source give for `N#C/C(=C\c1ccc(Br)cc1)n1nnc2ccc(F)cc21` here?
**A.** 7.38% (active)

**Q.** `C=CCc1c2c(c(OC)c3ccoc13)C(=O)/C(=C/c1ccccc1OC)O2` was tested. Which growth did it give?
**A.** 39.1% (inactive)

**Q.** `N#CC1=C(N)Oc2c(sc3c(Br)cccc23)C1c1ccc(F)cc1` (stereo not given) was tested. Which growth did it give?
**A.** 25.3% (inactive)

**Q.** For `COc1ccc2nc(NC(=O)CSc3nnc4n3S(=O)(=O)c3ccccc3N4C)sc2c1`, which growth is on record?
**A.** 84.6% (inactive)

**Q.** Which growth does the source give for `CCN1C(=O)N(CC)C2C1NN=c1s/c(=C\c3cccc([N+](=O)[O-])c3)c(=O)n12` (stereo not given) here?
**A.** 6.8% (active)

**Q.** For `O=C(COc1ccc(-c2nc3ccccc3[nH]2)cc1)N=Nc1c(O)[nH]c2ccc(Cl)cc12`, which growth is on record?
**A.** 11.9% (inactive)

**Q.** How did the growth turn out when `CCN(CC)c1ccc(/C=C/C(=O)c2ccc(Nc3nc(Nc4ccccc4)nc(Nc4ccccc4)n3)cc2)cc1` was run?
**A.** 43.8% (inactive)

**Q.** Which growth does the source give for `CC(C)N1CCN(Cc2ccc3c(NNC(=O)c4ccccc4)nc4cc(F)ccc4n23)CC1` here?
**A.** 17.9% (inactive)

**Q.** Which growth does the source give for `Cc1nc(-c2ccccc2)cc2c(O)c(C(=O)NN)[nH]c(=O)c12` here?
**A.** 106% (inactive)

**Q.** For `Nc1c(C(=O)Nc2ccccc2Cl)sc2nc3c(cc12)C(O)CCC3` (stereo not given), which growth is on record?
**A.** 32.3% (inactive)

**Q.** How did the growth turn out when `CN(CCn1sc(=O)n(Cc2ccccc2)c1=O)Cc1ccc2c(Cl)cc(Cl)c(O)c2n1` was run?
**A.** 32.7% (inactive)

**Q.** For `Cc1cccnc1NC(=S)Nc1ncccc1C`, which growth is on record?
**A.** 99.3% (inactive)

**Q.** `COc1ccc2nc3ccc(OC)cc3c(SCCCN)c2c1` was tested. Which growth did it give?
**A.** 76.1% (inactive)

**Q.** Which growth does the source give for `c1ccc(C2=NN[C@H](c3cn(-c4ccccc4)nc3-c3ccccc3)C2)cc1` here?
**A.** 35.6% (inactive)

**Q.** Which growth does the source give for `COc1ccc(-c2csc(N(C(=O)N3CCN(c4cc5c(cc4F)c(=O)c(C(=O)O)cn5C4CC4)CC3)c3ccccc3)n2)cc1` here?
**A.** 15.5% (inactive)

**Q.** For `CC(C)NC1CCC(Nc2ccnc3cc(Cl)ccc23)CC1` (stereo not given), which growth is on record?
**A.** 91.7% (inactive)

**Q.** `Cc1ccc(-c2nc3nc(-c4ccc(F)cc4)nc(N4CCNCC4)c3o2)cc1` was tested. Which growth did it give?
**A.** -50.1% (active)
